Laboratory results: PubChem BioAssay (Tox21)
Inconclusive results are not listed. Entries that show only a call come without a potency. The source made the active and inactive calls. Calls come from the whole dose curve.

target: Progesterone receptor (Homo sapiens) (UniProt P06401); test: qHTS assay to identify small molecule agonists of the progesterone receptor (PR) signaling pathway (AID 1346784); details: PR-UAS-bla HEK293T, beta-lactamase FRET ratio, 16 h; series mostly up to 92.4 µM; note: nearly all actives have a fitted effect of over 30% in size
From the text: U.S. Tox21 Program National Center for Advancing Translational Sciences [NCATS] NIH Chemical Genomics Center [NCGC] U.S. Environmental Protection Agency [EPA] National Institutes of Environmental Health Sciences [NIEHS] National Toxicology Program [NTP] U.S. Food and Drug Administration [FDA] […] Endocrine disrupting chemicals (EDCs) and their interactions with steroid hormone receptors like PR causes disruption of normal endocrine function. To identify the compounds that activate PR signaling, a PR-UAS-bla GripTite cell line i.e. PR-UAS-bla HEK 293T (Invitrogen, Carlsbad, CA, USA) containing a beta-lactamase reporter gene under the control of an Upstream Activator Sequence (UAS) was used to screen Tox21 10K compound library.
Tox21 Assay Protocol Summary: PR-UAS-bla HEK 293T cells were dispensed at 3,000 cells/5 uL of assay medium containing 2% charcoal stripped FBS per well into black wall/clear-bottom 1536-well plates using a Multidrop Combi (ThermoFisher Scientific, Waltham, MA) dispenser. After the assay plates were incubated at a 37C and 5% CO2 for 6hr, 23 nL of compounds dissolved in DMSO, positive controls or DMSO only was transferred to the assay plate by a Pintool station (Kalypsys, San Diego, CA). The plates were incubated at 37C and 5% CO2 for 16hr. Then 1 uL of LiveBLAzer B/G FRET substrate was added using a BioRAPTR FRD (Flying Reagent Dispenser, Aurora Discovery, San Diego, CA). After the plates were incubated at room temperature for 2 hours, fluorescence intensity was measured by an Envision plate reader (PerkinElmer, Shelton, CT).

Progesterone receptor (Homo sapiens), sequence (P06401 whole entry, looked up): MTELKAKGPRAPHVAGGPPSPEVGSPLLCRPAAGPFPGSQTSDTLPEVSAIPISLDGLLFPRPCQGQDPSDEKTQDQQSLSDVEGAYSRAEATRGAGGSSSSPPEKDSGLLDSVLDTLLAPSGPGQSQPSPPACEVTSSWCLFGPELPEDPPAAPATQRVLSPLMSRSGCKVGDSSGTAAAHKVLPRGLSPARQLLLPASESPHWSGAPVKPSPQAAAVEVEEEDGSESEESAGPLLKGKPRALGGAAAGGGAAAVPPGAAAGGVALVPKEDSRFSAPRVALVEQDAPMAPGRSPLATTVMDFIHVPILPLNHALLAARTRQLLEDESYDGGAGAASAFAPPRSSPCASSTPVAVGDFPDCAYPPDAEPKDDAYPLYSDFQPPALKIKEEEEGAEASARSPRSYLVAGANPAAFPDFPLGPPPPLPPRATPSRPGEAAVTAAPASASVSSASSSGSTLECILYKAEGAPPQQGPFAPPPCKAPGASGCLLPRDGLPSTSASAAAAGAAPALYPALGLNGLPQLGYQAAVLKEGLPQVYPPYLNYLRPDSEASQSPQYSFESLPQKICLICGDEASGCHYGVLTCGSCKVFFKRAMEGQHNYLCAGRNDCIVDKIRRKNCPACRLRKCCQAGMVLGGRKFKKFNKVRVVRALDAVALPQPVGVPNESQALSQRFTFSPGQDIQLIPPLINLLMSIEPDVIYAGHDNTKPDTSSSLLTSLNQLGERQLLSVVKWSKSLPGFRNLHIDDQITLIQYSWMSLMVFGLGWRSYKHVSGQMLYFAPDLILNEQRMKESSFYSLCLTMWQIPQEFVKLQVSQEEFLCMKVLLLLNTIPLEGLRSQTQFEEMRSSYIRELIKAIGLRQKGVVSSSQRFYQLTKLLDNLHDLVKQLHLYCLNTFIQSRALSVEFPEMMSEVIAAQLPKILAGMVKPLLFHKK

| SMILES | Potency |
| --- | --- |
| Oc1ccc([C@H]2CNCc3c2ccc(O)c3O)cc1O | inactive |
| O=C(O)CCCCCCNC1c2ccccc2CCc2ccccc21 | inactive |
| COC(=O)N(OC)c1ccccc1COc1ccn(-c2ccc(Cl)cc2)n1 | inactive |
| CCOP(=S)(NC(C)C)Oc1ccccc1C(=O)OC(C)C (stereo not given) | inactive |
| Cc1cnc2c(C(=O)O)c(Cl)ccc2c1 | inactive |
| CCC(C)Nc1c([N+](=O)[O-])cc(C(C)(C)C)cc1[N+](=O)[O-] (stereo not given) | inactive |
| CCNS(=O)(=O)C(F)(F)C(F)(F)C(F)(F)C(F)(F)C(F)(F)C(F)(F)C(F)(F)C(F)(F)F | inactive |
| CC(=O)C(Cl)C(=O)N(C)C (stereo not given) | inactive |
| CC(C)=CCN1CC[C@@]2(C)c3cc(O)ccc3C[C@@H]1[C@@H]2C | inactive |
| CCN(CC)Cc1nccn1-c1ccc([N+](=O)[O-])cc1C(=O)c1ccccc1Cl | inactive |
| C#CCC1=C(C)C(OC(=O)C2C(C=C(C)C)C2(C)C)CC1=O (stereo not given) | inactive |
| Nc1ccc(Cl)cc1C(=O)c1ccccc1F | inactive |
| COc1nc(C)nc(NC(=O)NS(=O)(=O)c2ccccc2Cl)n1 | inactive |
| O=[N+]([O-])c1cccc2cccc([N+](=O)[O-])c12 | inactive |
| BrCCCBr | inactive |
| CN1C(=O)[C@@H](NC(=O)c2cc3ccccc3[nH]2)N=C(c2ccccc2)c2ccccc21 | inactive |
| O=c1c2ccccc2c(=O)c2c1cc(Cl)c1[nH]c3c([nH]c12)c(Cl)cc1c(=O)c2ccccc2c(=O)c13 | inactive |
| CNC(=O)O/N=C(\C)C(C)S(C)(=O)=O (stereo not given) | inactive |
| FC(F)C(F)(F)OCC(Cn1cncn1)c1ccc(Cl)cc1Cl (stereo not given) | inactive |
| CCN(CC)C(=O)N[C@@H]1C=C2c3cccc4[nH]cc(c34)C[C@@H]2N(C)C1 | inactive |

| SMILES | Potency |
| --- | --- |
| CC(C)(C)c1ccc(OP(=O)(Oc2ccccc2)Oc2ccccc2)cc1 | inactive |
| CCN1CCC2(CC1)COc1cc3c(cc12)N(C(=O)c1ccc(-c2ccc(-c4nnc(C)o4)cc2C)cc1)CC3 | inactive |
| O=C(NC(=O)c1ccccc1Cl)Nc1ccc(OC(F)(F)F)cc1 | inactive |
| CC(Cc1ccc(OCC(=O)O)cc1)NCC(O)c1csc(C(F)(F)F)n1 (stereo not given) | inactive |
| CC(C)NCC(O)c1ccccc1Cl (stereo not given) | inactive |
| Cc1ccccc1OP(=O)(Oc1ccccc1C)Oc1ccccc1C | inactive |
| ClC1(Cl)C2(Cl)C3(Cl)C4(Cl)C(Cl)(Cl)C5(Cl)C3(Cl)C1(Cl)C5(Cl)C24Cl (stereo not given) | inactive |
| O=C(NC(=O)c1c(F)cccc1F)Nc1ccc(Oc2ccc(C(F)(F)F)cc2Cl)cc1F | inactive |
| CC(=O)O.CC(=O)O.CC(=O)O.CC(=O)O.CC(=O)O.CC(=O)O.CC(=O)O.O.O.[Cr].[Cr].[Cr] | inactive |
| Cc1nn(-c2cc(NS(C)(=O)=O)c(Cl)cc2Cl)c(=O)n1C(F)F | inactive |
| CC(C)Br | inactive |
| CCOC(=O)Cc1ccccc1 | inactive |
| CSSC | inactive |
| CNC(=O)Oc1cc(C)cc(C(C)C)c1 | inactive |
| O=[N+]([O-])[O-].[Tl+] | inactive |
| CCCC[N+]1(C)CCCC1 (tested in a mixture with another compound) | inactive |
| CCNc1nc(NC(C)C(C)C)nc(SC)n1 (stereo not given) | inactive |
| CO/N=C(/C1=NOCCO1)c1ccccc1Oc1ncnc(Oc2ccccc2Cl)c1F | inactive |
| CN(C)C(=S)SSC(=S)N(C)C | inactive |
| CCOP(=S)(OCC)Oc1cc(C)nc(N(CC)CC)n1 | inactive |
